Source: PubChem BioAssay (NCI)
About 79,000 compounds went through this panel and 15% of them were active in at least one assay; those are over-represented in the sample as a whole. No stated cut-off is given here; in the data, active means growth inhibition above about 70%; inactive means the rest.

Assays:
[1] = NCI Yeast Anticancer Drug Screen. Data for the rad50 strain (AID 155);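 further: 0% = growth of vehicle-only cultures of the same strain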; details: S. cerevisiae rad50 strain growth inhibition; at 50.0 µM; hits give high values
In short: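 Relative growth inhibition (compound vs vehicle) was measured in yeast with a defined repair-gene alteration.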

[2] = NCI Yeast Anticancer Drug Screen. Data for the mec2-1 strain (AID 157); details: S. cerevisiae mec2-1 strain, at 50.0 µM, hits give high values
In short: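 Strain: mec2-1 (DNA repair/cell cycle alteration). Compound exposure, then growth measured; inhibition expressed relative to vehicle.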

[3] = NCI Yeast Anticancer Drug Screen. Data for the sgs1 mgt1 strain (AID 161);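 further: 0% = growth of cultures given vehicle only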; details: S. cerevisiae sgs1 mgt1 strain, at 50.0 µM, hits give high values
In short: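 Inhibition of yeast growth, normalised to vehicle-treated controls, is reported for a strain bearing genetic alterations in DNA damage repair.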

[4] = NCI Yeast Anticancer Drug Screen. Data for the cln2 rad14 strain (AID 165);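 further: 0% = growth equal to vehicle treated cultures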; details: S. cerevisiae cln2 rad14 strain, at 50.0 µM, hits give high values
In short: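 Compounds are applied to the cln2 rad14 yeast strain, and growth is then compared with that of vehicle-treated cultures to give inhibition.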

[5] = NCI Yeast Anticancer Drug Screen. Data for the bub3 strain (AID 167); details: S. cerevisiae bub3 mutant strain, at 50.0 µM, hits give high values
In short: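 Screening used yeast with an engineered genetic alteration affecting cell cycle control. Compound-exposed cultures were compared with vehicle cultures, and reduced growth was taken as inhibition.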

[6] = NCI Yeast Anticancer Drug Screen. Data for the mlh1 rad18 strain (AID 175); details: S. cerevisiae mlh1 rad18 strain growth inhibition; at 50.0 µM; hits give high values
In short: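 Read-out is yeast growth inhibition, calculated against vehicle-only controls. The compound was applied to a strain engineered with DNA damage repair alterations.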

Measured: growth inhibition

CC(=O)OCCC1CC2c3[nH]c4ccccc4c3CCN2C1=O (stereo not given)
inactive: [1] -3.85% | [2] -7% | [3] 15.9% | [4] 0.85% | [5] 10.7% | [6] -22.1%

COC(=O)C(CC12CC3CC(CC(C3)C1)C2)NC(=O)C(N)CC(=O)O (stereo not given)
inactive: [1] -42.9% | [2] -30.4% | [3] -23.8% | [4] 15.9% | [5] 14.7% | [6] -24.4%

Cc1ccccc1N(CC1CO1)CC1CO1 (stereo not given)
inactive: [1] 10.2% | [2] -18.1% | [3] -20.8% | [4] -19% | [5] -0.8% | [6] -3.25%

FC(F)(F)C1(C(F)(F)F)OS2(OC(C(F)(F)F)(C(F)(F)F)c3ccccc32)c2ccccc21
inactive: [1] 0.5% | [2] 3.4% | [3] 3.3% | [4] -22.9% | [5] -1.1% | [6] -5.1%

Cc1ccc(Cc2nn(C)c(=O)n2N)cc1
inactive: [1] -7.1% | [2] -2.5% | [3] 18.6% | [4] -3% | [5] -13.1% | [6] -18.9%

Cc1ccc(N=C2C(c3ccccc3)=C(SC3=C(c4ccccc4)C(=Nc4ccc(C)cc4)c4ccccc43)c3ccccc32)cc1
inactive: [1] 12.9% | [2] 0.7% | [3] 3.9% | [4] 15.2% | [5] -3% | [6] -8.65%

CC(C)(C)C1CCC2c3c([nH]c4ccccc34)C3C(=O)N(c4ccc(Br)cc4)C(=O)C3C2C1 (stereo not given)
inactive: [1] 12.8% | [2] 11.8% | [3] 8.05% | [4] -35.6% | [5] 13.8% | [6] 6.15%

CC1CN(C(C)(C)C)CO1 (stereo not given)
inactive: [1] -0.3% | [2] -10.4% | [3] -18.6% | [4] 8.3% | [5] -26.5% | [6] -25.6%

CC12CC(c3ccccc3)C(C)(C(c3ccccc3)=C1c1ccccc1)C2(O)c1ccccc1 (stereo not given)
inactive: [1] -2.85% | [2] 0.1% | [3] 12.7% | [4] -13.3% | [5] -2.45% | [6] 13.4%

CCN(CC)C(=O)C1(C)NS(=O)(=O)c2ccccc2C1=O (stereo not given)
inactive: [1] -7.05% | [2] 10.1% | [3] -4.15% | [4] -31.9% | [5] -10.8% | [6] -9.45%

N#CCCCCC12C3C(=O)N(c4ccccc4)C(=O)C3ON1O[C@@H]1C(=O)N(c3ccccc3)C(=O)[C@@H]12 (stereo not given in full)
inactive: [1] 43.4% | [2] 19.3% | [3] 26.7% | [4] 49.9% | [5] 33.5% | [6] 44.4%

COc1ccc(C2N(NC(=O)c3ccncc3)C(=O)CS2(=O)=O)cc1F (stereo not given)
inactive: [1] -3.95% | [2] -12.6% | [3] -11.8% | [4] -1.55% | [5] 0.75% | [6] 0.95%

Cc1ccc(-c2oc3ccccc3c(=O)c2O)cc1
inactive: [1] 22.9% | [2] -9.9% | [3] 2.1% | [4] -5.3% | [5] 5.45% | [6] 7.65%

CN(C)CCNC(=O)c1cccc2nc3c(C(=O)NCCN(C)C)cccc3nc12
inactive: [1] -11.7% | [2] -20.4% | [3] -46.6% | [4] -33.7% | [5] -34.1% | [6] -40.5%

O=C(Cl)c1cc(-c2ccccc2)nc2c(Cl)cccc12
inactive: [1] 46.1% | [2] 39.4% | [3] 43% | [4] 39.1% | [5] 40.5% | [6] 38%

Cc1ccc(S(=O)(=O)c2c(N)c3nccn3c3nc4ccccc4nc23)cc1
inactive: [1] -52.2% | [2] -68.2% | [3] -77.5% | [4] -38.8% | [5] -62.1% | [6] -88.8%

Cc1cc(=O)[nH]c(NN2C(Cl)C(=O)C2c2c(O)ccc3ccccc23)n1 (stereo not given)
inactive: [1] -8.2% | [2] -10.6% | [3] -0.75% | [4] 13.3% | [5] 0.7% | [6] -32.8%

CC(C)(C)c1cc(C2OC(N)=C(O)C2=O)cc(C(C)(C)C)c1O (stereo not given)
inactive: [1] 13.4% | [2] 11.1% | [3] 24.7% | [4] 13.8% | [5] 5.4% | [6] 32.2%

CCCC1SC(=S)N(c2ccc(Cl)cc2)C1=O (stereo not given)
inactive: [1] 17.9% | [2] 22.1% | [3] 26.5% | [4] 9.2% | [5] -1.55% | [6] 9.9%

CCN(CC)C(=O)NCCCCCCNC(=O)N(CC)CC
inactive: [1] -20.2% | [2] -36.8% | [3] -27.8% | [4] -20% | [5] -29.2% | [6] -23.6%

CCOC1CCCC(OCC)O1 (stereo not given)
inactive: [1] -44.4% | [2] -48.5% | [3] -19.9% | [4] 12% | [5] -37.6% | [6] -27.9%

COc1ccccc1NC(=O)C1=C(C)NC(C)=C(C(=O)Nc2ccccc2OC)C1c1ccc(N(C)C)cc1
inactive: [1] 50.2% | [2] 41.4% | [3] 61.4% | [4] 24.9% | [5] 46.2% | [6] 45%

CC(C)(C)c1ccc(-c2cc3nc(-c4ccccc4)cc(=O)n3[nH]2)cc1
inactive: [1] -8.05% | [2] -30.3% | [3] 10.5% | [4] 5.9% | [5] 10.8% | [6] -0.55%

CN(C)CCCNc1cc[n+](C)c2cccc([N+](=O)[O-])c12
inactive: [1] 27.1% | [2] 15.4% | [3] 31.4% | [4] 20.4% | [5] 13.8% | [6] 27.3%

CC(=O)/C(C(=N)C(=O)c1ccccc1)=C(\C)O
inactive: [1] -12.1% | [2] 22.5% | [3] 3.5% | [4] -16.6% | [5] 4.3% | [6] 0.25%

O=C(O)c1cccc2c1-c1ccc(NC(=O)C(Cl)Cl)cc1C2=O
inactive: [1] 31% | [2] -1.65% | [3] -6.85% | [4] -5.7% | [5] 16.1% | [6] 12.1%

COc1cc(-c2ccc(N=Nc3ccc(N)nc3N)c(OC)c2)ccc1N=Nc1ccc(N)nc1N
inactive: [1] 6.9% | [2] -3.9% | [3] 23.3% | [4] 12.4% | [5] -1.45% | [6] 11.7%

CCOC(=O)C(C(=O)OCC)=C(C)C
inactive: [1] -9.9% | [2] -32% | [3] -12.2% | [4] -3.1% | [5] -26.1% | [6] -37.3%

CC(=O)CC(=O)Nc1ccc(NC(=O)CC(C)=O)cc1
inactive: [1] -13.5% | [2] -30.9% | [3] -21.1% | [4] -0.55% | [5] -23.5% | [6] -15.9%

Nc1cc(C(F)(F)F)ccc1[N+](=O)[O-]
inactive: [1] 14.2% | [2] -10.2% | [3] 8% | [4] -7.25% | [5] 8.85% | [6] 22.4%

CN(C)CCCSc1n[nH]c(=O)[nH]c1=O
inactive: [1] 6.4% | [2] 2.5% | [3] -11.3% | [4] -19.7% | [5] 1.6% | [6] -10.1%

CC(=O)/C(=C\c1ccccc1F)C(=O)CCN(C)C
inactive: [1] 7.95% | [2] 6.55% | [3] 8.05% | [4] 12.2% | [5] 13.6% | [6] 28.3%

CC(=O)c1ccco1
inactive: [1] 17.8% | [2] 16.4% | [3] -5.15% | [4] -43% | [5] 1.25% | [6] 13.1%

COC(=O)NC(CI)c1ccccc1 (stereo not given)
inactive: [1] 14.7% | [2] -5.8% | [3] 7.55% | [4] 8.85% | [5] -6.35% | [6] 23.9%

COc1ccc(/C=C\c2cccc(Cl)c2)cc1
inactive: [1] 21.6% | [2] -25.1% | [3] 3.3% | [4] -8.95% | [5] -13.3% | [6] 6.4%

Cc1c(C2CC(=O)N(c3ccccc3)C2=O)c2ccccc2n1C (stereo not given)
inactive: [1] -6.25% | [2] -6% | [3] -7.4% | [4] -33.7% | [5] 1.85% | [6] -8.25%

Cn1c(=O)oc2cc(C(=O)CSC(=S)N3CCCCCC3)ccc21
inactive: [1] -18.3% | [2] -33.1% | [3] -17.6% | [4] -14.8% | [5] -4.8% | [6] -7.6%

N#CC(c1ccccc1)[N+](=O)[O-] (stereo not given)
inactive: [1] 11.2% | [2] -5.05% | [3] -2.45% | [4] 9.3% | [5] -2.95% | [6] 22.8%

Clc1ccccc1C1Nc2ccccc2S1 (stereo not given)
inactive: [1] 39.7% | [2] 17.6% | [3] 48.2% | [4] -7.75% | [5] 13.3% | [6] 38.2%

O=C(CCCC(=O)N/N=C/c1cccc([N+](=O)[O-])c1)N/N=C\c1cccc([N+](=O)[O-])c1
inactive: [1] 26.6% | [2] 21.9% | [3] 5.1% | [4] 26.8% | [5] 2.45% | [6] 26.1%
